A selection: hits, their analogues and other compounds. The true share with any hit is near 2.3%.
Pf Dd2 inh: blocks growth of Plasmodium falciparum Dd2 parasites; 94,000 tested, 2.3% active; P. falciparum Dd2 growth, SYBR Green, 72 h; active compounds read low; AID 1159554; activity change, % at 10 µM; in the data active = activity change below about -80%; inconclusive = no clear call, values can overlap the other calls
C diff growth: C. difficile growth inhibition | Clostridium difficile clinical isolate growth, OD600, 24 h; active compounds read low | 86,000 tested, 0.25% active | growth activity, negative = inhibition, % at 16 µg/mL (by protocol);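 active = mean growth activity at or below -80% and every replicate also at or below -80%; inconclusive = mean at or below -80% but some replicate above -80%; inactive = mean growth activity above -80%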
Numbers stand for hits; . = inactive; ? = inconclusive; / = no result shown.

SMILES	Pf Dd2 inh	C diff growth
COc1ccc(NC(=O)N(C)C[C@H]2OCCCC[C@@H](C)Oc3ccc(NC(=O)Nc4cccc5ccccc45)cc3C(=O)N([C@H](C)CO)C[C@@H]2C)cc1	.	.
CO[C@@H]1CN(C)C(=O)c2ccc(NC(=O)c3ccc(F)cc3)cc2OC[C@@H](C)N(C(=O)c2ccc(F)cc2)C[C@@H]1C	-88	/
CCC(=O)N(C)C[C@@H]1Oc2cc(C#Cc3ccccc3)ccc2S(=O)(=O)N([C@H](C)CO)C[C@@H]1C	.	.
Cc1noc(C)c1NC(=O)N(C)C[C@@H]1Oc2ncc(Br)cc2C(=O)N([C@@H](C)CO)C[C@@H]1C	.	.
CCC(=O)NC[C@@H]1[C@@H](c2ccc(C3=CCCCC3)cc2)[C@@H](CO)N1CC1CC1	.	.
C[C@@H]1CN([C@@H](C)CO)C(=O)c2cccc(NC(=O)c3ccc(-c4nccs4)cc3)c2O[C@@H]1CN(C)Cc1ccccc1	.	.
C/C=C/c1ccc2c(c1)O[C@@H](CN(C)C(=O)Cc1ccccn1)[C@@H](C)CN([C@@H](C)CO)S2(=O)=O	.	.
N#Cc1ccc(-c2ccc3c(c2)[C@H]2[C@H](CCN2Cc2ccc4c(c2)OCO4)[C@H](CO)N3)cc1	.	-96
Cc1noc(C)c1S(=O)(=O)N(C)C[C@H]1OCCCC[C@@H](C)Oc2ccc(NC(=O)Nc3ccc(F)cc3)cc2C(=O)N([C@@H](C)CO)C[C@@H]1C	-83	.
COc1ccc(CN(C)C[C@@H]2Oc3ccc(NC(=O)Cc4cn(C)c5ccccc45)cc3C(=O)N([C@@H](C)CO)C[C@H]2C)cc1	.	.
O=C(c1ccc(F)cc1)N1C[C@@H]2N[C@H](C1)C2c1ccc(-c2ccccc2F)cc1 (stereo partly specified)	.	.
C[C@@H]1CN([C@@H](C)CO)S(=O)(=O)c2ccc(C#Cc3ccc(F)cc3)cc2O[C@H]1CN(C)S(=O)(=O)c1ccc(F)cc1	.	.
O=C(N[C@@H]1CC[C@@H](CCn2cc(-c3ccccn3)nn2)O[C@H]1CO)c1cccnc1	.	.
C[C@H]1CCCCO[C@@H](CN(C)CC2CCCCC2)[C@@H](C)CN([C@@H](C)CO)C(=O)c2cc(NC(=O)Nc3cccc4ccccc34)ccc2O1	-83	.
CCCC#Cc1ccc([C@H]2[C@H]3CN(S(=O)(=O)c4ccccc4C)CCCCN3[C@H]2CO)cc1	.	.
C[C@@H]1CCCCO[C@@H](CN(C)C(=O)Nc2cccc3ccccc23)[C@@H](C)CN([C@H](C)CO)C(=O)c2cc(NC(=O)Nc3cccc4ccccc34)ccc2O1	.	/
Cc1ccc(S(=O)(=O)N(C)C[C@H]2OCCCC[C@@H](C)Oc3ccc(NC(=O)CCCCCC(=O)Nc4ccccc4N)cc3C(=O)N([C@H](C)CO)C[C@@H]2C)cc1	-87	.
C[C@H](CO)N1C[C@H](C)[C@@H](CN(C)S(=O)(=O)c2ccc(F)cc2)Oc2cc(C#Cc3ccc(F)cc3)ccc2S1(=O)=O	.	.
COc1cccc(-c2cnc3c(c2)C(=O)N([C@H](C)CO)C[C@H](C)[C@H](CN(C)C(=O)Nc2ccccc2)O3)c1	/	.
CNC[C@@H]1Oc2cc(C#Cc3ccc(OC)cc3)ccc2S(=O)(=O)N([C@@H](C)CO)C[C@H]1C	-85	.
CC(C)NC(=O)Nc1ccc2c(c1)C(=O)N([C@H](C)CO)C[C@@H](C)[C@@H](CN(C)Cc1ccc(C(F)(F)F)cc1)OCCCC[C@@H](C)O2	/	.
C[C@@H]1CCCCO[C@@H](CN(C)CC2CCCCC2)[C@@H](C)CN([C@@H](C)CO)C(=O)c2cc(NC(=O)CCCN(C)C)ccc2O1	.	.
COc1ccc(NC(=O)N2CCCCN3[C@H](CO)[C@H](c4ccc(C#Cc5ccccc5)cc4)[C@@H]3C2)cc1	-84	.
COc1ccccc1CN1CC[C@@H]2[C@H](CO)Nc3ccc(C#Cc4ccccc4)cc3[C@@H]21	.	-99
C[C@H]1CN([C@@H](C)CO)C(=O)Cc2cc(N(C)C)ccc2O[C@H]1CN(C)C(=O)Nc1ccc(C(F)(F)F)cc1	.	.
SMILES	Pf Dd2 inh	C diff growth
C[C@@H]1CCCCO[C@@H](CN(C)C(=O)Nc2cccc3ccccc23)[C@H](C)CN([C@@H](C)CO)C(=O)c2cc(NC(=O)Nc3ccc(C(F)(F)F)cc3)ccc2O1	.	.
COc1ccc(NC(=O)Nc2ccc3c(c2)C(=O)N([C@@H](C)CO)C[C@@H](C)[C@@H](CN(C)S(=O)(=O)c2cccs2)OCCCC[C@@H](C)O3)cc1	.	.
CO[C@@H]1CN(C)C(=O)c2ccc(NC(=O)c3nc4ccccc4s3)cc2OC[C@H](C)N(Cc2ccncc2)C[C@H]1C	.	/
CCC(=O)N(C)C[C@H]1Oc2cc(C#Cc3ccccc3)ccc2S(=O)(=O)N([C@@H](C)CO)C[C@@H]1C	-83	.
CCC(=O)N[C@H]1CC[C@H](CCn2cc(C3CC3)nn2)O[C@H]1CO	.	.
C[C@H](CO)N1C[C@H](C)[C@H](CN(C)S(=O)(=O)c2ccc(F)cc2)Oc2cc(C#Cc3ccncc3)ccc2S1(=O)=O	-84	.
C[C@@H]1CN([C@H](C)CO)C(=O)CCCn2nncc2CO[C@H]1CN(C)C(=O)Nc1ccc(F)cc1	.	/
C[C@@H]1CN([C@@H](C)CO)C(=O)c2cc(NC(=O)Nc3ccccc3)ccc2O[C@@H](C)CCCCO[C@@H]1CN(C)Cc1ccc2c(c1)OCO2	?	.
Cc1noc(C)c1S(=O)(=O)N(C)C[C@@H]1OCCCC[C@@H](C)Oc2ccc(NC(=O)Nc3ccccc3)cc2C(=O)N([C@H](C)CO)C[C@H]1C	-83	.
COc1ccc(NC(=O)N(C)C[C@H]2OCCCC[C@H](C)Oc3ccc(NC(=O)Nc4cccc5ccccc45)cc3C(=O)N([C@H](C)CO)C[C@H]2C)cc1	-86	.
COc1ccccc1S(=O)(=O)N[C@H]1CC[C@@H](CCn2cc(C3CCCC3)nn2)O[C@@H]1CO	-93	.
CC=Cc1ccc2n(c1=O)C[C@H]1[C@H](CO)[C@@H](C(=O)Nc3ccc(-c4ccccc4)cc3)[C@@H]2N1C(=O)CC (mixture of isomers)	/	.
C[C@H](CO)N1C[C@H](C)[C@@H](CN(C)CC2CC2)Oc2ccc(NC(=O)Nc3cccc4ccccc34)cc2CC1=O	-86	.
Cc1ccc(-c2ccc([C@@H]3[C@H]4CN(C(=O)CN5CCOCC5)CC(=O)N4[C@H]3CO)cc2)cc1	.	.
C[C@H](CO)N1C[C@H](C)[C@H](CN(C)Cc2ccc(C(F)(F)F)cc2)Oc2ccc(NC(=O)C3CC3)cc2CC1=O	.	.
COc1ccc2c3c([nH]c2c1)[C@H](CO)N(C(=O)Nc1cccc(F)c1)CC31CN(S(=O)(=O)c2cccc(C)c2)C1	.	.
CCCNC(=O)N1CC2(CCN(S(=O)(=O)c3ccccc3)CC2)c2c(n(C)c3cc(OC)ccc23)[C@H]1CO	.	.
COc1ccc(C#Cc2ccc3c(c2)[C@H]2[C@H](CCN2Cc2ccncc2)[C@@H](CO)N3)cc1	-92	.
COc1ccc(NC(=O)N2CCCCN3[C@@H](CO)[C@H](c4ccc(C#Cc5ccccn5)cc4)[C@@H]3C2)cc1	-85	.
N#Cc1ccc(-c2ccc(C3[C@@H]4CN(C(=O)C5CCCC5)C[C@H]3N4)cc2)cc1 (stereo partly specified)	-81	.
Cc1noc(C)c1S(=O)(=O)N(C)C[C@H]1OCCCC[C@@H](C)Oc2ccc(NC(=O)Nc3ccc(F)cc3)cc2C(=O)N([C@H](C)CO)C[C@@H]1C	.	.
